Measured values as given in PubChem BioAssay (NCI).
This is part of a sample that, as a whole, favours compounds with a hit. Of some 83,000 tested, about 20% had one in any assay.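 A percent growth of 40 corresponds to 60% growth inhibition; 0 means no net growth; -100 means all cells died. Active threshold: below 10.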 A number with no mark means an inactive call.

The compounds below were run on OVCAR-8 ovarian (assay: NCI-60 one-dose screen, 48 h (100 = growth as untreated, 0 = no growth, -100 = all killed)). Conditions: 10 µM unless noted.
Compound `S=c1[nH]nc2ccccn12` has a growth of 125%. For `N#CC1C(=N)Cc2ccccc2-c2ccccc21` (centres undefined), the growth was 63.1%. With `COc1c(N)c2c(c([N+](=O)[O-])c1OC)C(=O)OC2` the growth was 98.1%. In the case of `CC(=O)O[C@H]1CC[C@@]2(C)C(=CC[C@@H]3[C@@H]2CC[C@]2(C)C(=O)N(O)C(=O)C[C@@H]32)C1`, the growth is reported as 101%. For `C/C(=N\NC(=O)C(C)SC(C)C(=O)N/N=C(\C)c1cccnc1)c1cccnc1` (centres undefined), the growth was 109%. `Cc1cc(Nc2ccc(F)cc2)nc(N2CCN(c3ccnc4cc(Cl)ccc34)CC2)n1` gave a growth of 31.9%. `COC(=O)[C@@H]1[C@H]2C[C@H]3c4[nH]c5cc(OC)ccc5c4CCN3C[C@@H]2C[C@H](OC(=O)/C=C/c2ccnc(OC)c2)[C@H]1OC` gave a growth of 88.4%. In the case of `Fc1cccc(-c2[nH]nc3nc(Nc4cccnc4)sc23)c1`, the growth is reported as 54%. For `O=C(c1ccccc1)C(CN1CCOCC1)c1ccccc1` (centres undefined), the growth was 14.2%. In the case of `CCOc1ccc(NC(=O)c2ccccc2-c2ccccc2C(=O)O)cc1`, the growth is reported as 111%. Compound `Cc1ccc(Nc2c(C(N)=O)cnc3ccc(S(=O)(=O)Nc4cc(C)on4)cc23)cc1` has a growth of 97.9%. In the case of `Cn1cc(-c2csc(-c3cn(C(=O)OC(C)(C)C)c4ccc(Br)cc34)n2)c2cccnc21`, the growth is reported as 70.7%. With `CC1=CC(=O)N(c2cccc3c(N4C(=O)C=C(C)C4=O)cccc23)C1=O` the growth was 80.3%. Compound `Cn1cc(-c2nc(-c3cn(C)c4ncccc34)cs2)c2ccccc21` has a growth of 47.9%.
